Test results reported in PMC5540273 (PLoS ONE, 2017).
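Note: kd values determined as follow-up on hits from a single-replicate KINOMEscan panel screen.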

These molecules were tested on TGFBR1.
`O=C(c1ccc(-c2cc(-c3c[nH]nc3-c3ccccn3)ccn2)cc1)N1CCOCC1` [GW812171] was tested, and the Kd was 180 nM. Molecule `c1ccc(-c2n[nH]cc2-c2ccnc3ccccc23)nc1` [GW271431] has a Kd of 110 nM. Work on `N#Cc1ccc(-c2cc(-c3c[nH]nc3-c3ccccn3)ccn2)cc1` [GW693028] yielded a Kd of 150 nM.

The molecules below were run on T1, VPS34.
T1 construct: gene PIK3C3
`NS(=O)(=O)c1cccc(-c2ccc3ncc(N4CCOCC4)nc3c2)c1` [GSK1535721] was tested, and the Kd was > 10000 nM. For `N#Cc1c(N2CCOCC2)sc(-c2ccn[nH]2)c1-c1ccc(Cl)cc1`, the Kd was 58 nM. `O=c1cc(N2CCOCC2)nc2n(Cc3cccc(C(F)(F)F)c3)ccn12` [GSK2297543] showed a Kd of 130 nM. For `O=c1cc(N2CCOCC2)nc2n(Cc3cccc4ccccc34)ccn12` [GSK2333389], the Kd was 60 nM. In the case of `Cc1cn2c(=O)cc(N3CCOCC3)nc2n1Cc1cccc(Cl)c1Cl` [GSK2334006], the Kd is reported as 2.2 nM. `Cc1cccc(Cn2ccn3c(=O)cc(N4CCOCC4)nc23)c1` [GSK2297542] was tested, and the Kd was 75 nM. `O=c1cc(N2CCOCC2)nc2n(Cc3cccc(F)c3)ccn12` [GSK2297430] gave a Kd of 33 nM. `O=c1cc(N2CCOCC2)nc2n(Cc3cccc(Cl)c3Cl)c(C3CC3)nn12` [GSK2358994] showed a Kd of 0.39 nM.
